# FUS yeast rescue – rescues growth of FUS-expressing yeast | 0.24% of 390,000 active | Potency, µM (highest dose often 76.6 µM), hits mostly activators | S. cerevisiae FUS-expressing, growth rescue, OD600, 24 h;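 also: potency is read from the fitted curve at half-maximal effect; plate controls were DMSO vehicle for no effect and reference control for full effect; nearly all actives have a fitted effect of over 55% in size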
#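 Yeast FUS proteinopathy model; galactose-induced FUS (2%), starting OD 0.005. Cpds in dilution series, 24hr, 30C, 99% humidity. Abs 600 nm growth. Pos ctrl CP55940 (top 92uM final); neg ctrl DMSO.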
# LDHA block – LDHA (human) enzyme inhibition; 0.15% of 480,000 active; AID 1347041; P00338; activity change, % (values are at about 110 or 230 µM); purified LDHA, NADH/diaphorase-resazurin fluorescence; active compounds read low; in the data active = activity change below about -30%; inconclusive = mostly about -25% to -30%;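 also: plate controls were DMSO wells for no effect and wells without enzyme for full effect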
#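 LDH5 2 nM; NADH 0.06 mM, pyruvate 0.2 mM; 200 mM Tris pH 7.4, EDTA, Tween-20; 5 min RT. Detection: diaphorase 0.133 mg/mL + resazurin 37 µM, fluorescence ex540/em590 at 0 and 20 min; normalized to enzyme-free and DMSO wells.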
# IDH1 R132H inh – blocks human mutant IDH1 R132H enzyme | O75874 | IDH1-R132H enzyme, NADPH consumption, diaphorase/resazurin fluorescence | Potency, µM (highest dose often 76.6 µM), inactives show top-dose activity change, negative = inhibition, actives largely listed as inhibitors | 0.093% of 390,000 active | AID 602179; also: potency is read from the fitted curve at half-maximal effect; % is scaled to controls: 0 for no effect and ±100 for the full control effect; nearly all actives have a fitted effect of over 65% in size
# Target sequence (O75874 whole entry R132H, stated change not applied): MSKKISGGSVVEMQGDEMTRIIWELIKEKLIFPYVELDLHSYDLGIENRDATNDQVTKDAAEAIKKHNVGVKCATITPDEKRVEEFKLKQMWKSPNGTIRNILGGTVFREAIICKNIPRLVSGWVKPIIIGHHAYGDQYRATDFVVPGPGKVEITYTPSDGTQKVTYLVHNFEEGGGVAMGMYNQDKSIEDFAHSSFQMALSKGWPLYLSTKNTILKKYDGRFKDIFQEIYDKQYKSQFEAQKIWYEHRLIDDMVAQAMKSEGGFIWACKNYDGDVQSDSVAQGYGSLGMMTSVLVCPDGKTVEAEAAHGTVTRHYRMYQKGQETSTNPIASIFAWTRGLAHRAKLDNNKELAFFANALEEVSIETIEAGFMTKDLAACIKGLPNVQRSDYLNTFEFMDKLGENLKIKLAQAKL
#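 IDH1-R132H (0.5 ug/mL dispensed) in pH 7.5 Tris buffer was preincubated 30 min with compound, then given a substrate mix of 0.016 mM NADPH and 2 mM alpha-KG for 80 min at room temperature; remaining NADPH was read by diaphorase/resazurin fluorescence.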
# Abeta yeast res – restores growth of yeast expressing A-beta42 peptide; yeast expressing A-beta42, growth rescue, OD600, 48 h; response scale: 0% DMSO, 100% iron-clioquinol control; Potency, µM (series often up to 46.1 µM), actives largely listed as activators; 0.063% of 410,000 active; also: potency is read from the fitted curve at half-maximal effect; nearly all actives have a fitted effect of over 55% in size
#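 Yeast growth medium received pinned compounds, then yeast cells expressing toxic A-beta were added; plates incubated at 30 C for 48 hr. Growth read as absorbance at 600 nm, normalized to DMSO and equimolar FeCl3 plus clioquinol controls.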
# aSyn rescue – rescues yeast growth from alpha-synuclein toxicity | Yeast expressing alpha-synuclein, growth rescue, BacTiter-Glo, 24 h | 0.14% of 370,000 active | Potency, µM (top dose mostly 46.1 µM), inactives show at the highest dose growth rescue (activation), actives largely listed as activators; also: potency is read from the fitted curve at half-maximal effect; % of control where 0% means no effect; nearly all actives have a fitted effect of over 65% in size
#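 Rescue of yeast growth: cells expressing toxic alpha-synuclein, induced in galactose at OD600 0.02, incubated with compound 24 h at 30 C. ATP luminescence quantified growth; inhibitors of toxicity appear as activators.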
# TDP43 rescue – inhibitors of TDP-43 toxicity in yeast; TDP-43 expressing yeast growth rescue, BacTiter-Glo, 24 h; Potency, µM (doses to about 46.1 µM), without a hit: at the highest dose growth rescue (activation), actives largely listed as activators; 1.8% of 410,000 active; AID 652104; also: potency is read from the fitted curve at half-maximal effect; % of control where 0% means no effect; nearly all actives have a fitted effect of over 50% in size
#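 Yeast expressing TDP-43 (pregrown in raffinose, seeded at OD600=0.02 in galactose medium) exposed to compounds 24 hr at 30 deg C. Growth read by BacTiter-Glo luminescence; rescue of toxicity appears as increased signal.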
# An asterisk follows results filed as active; i = inactive; ? = inconclusive; / = not tested or not shown; ! = a repeat was not active. This is a sample that favours compounds with a hit; in the whole collection about 2% have one here. Unless noted, calls follow the shape of the dose curve; as a rule, active = well fitted curve in the direction sought with a large enough effect; inconclusive = small, poorly fitted or top-dose-only effect, or another doubt; inactive = no such curve, though single readings can be large; an effect the other way counts as inactive or inconclusive.
SMILES,FUS yeast rescue,LDHA block,IDH1 R132H inh,Abeta yeast res,aSyn rescue,TDP43 rescue
COc1ccc(OCCn2cc(C(=O)c3ccco3)c3ccccc32)cc1,i,4,12%,?,/,18µM*
CCOC(=O)[C@]12CCCC=C1N(Cc1ccccc1)C(=O)[C@H](CC(=O)NCC13CC4CC(CC(C4)C1)C3)C2,13µM*,-3,/,i,6%,-5%
CC1Cc2ccccc2N1c1ncnc(N)c1[N+](=O)[O-] (stereo not given),i,-10,15%,i,15%,11µM*
Cc1oc2cc(OCCN3CCN(CCO)CC3)ccc2c(=O)c1-c1ccc(Br)cc1,/,4,/,/,/,/
O=C(CSc1ncnc2ccccc12)N(C1CCCCC1)C1CCS(=O)(=O)C1 (stereo not given),/,7,/,/,/,/
CCCCCCc1ccc(C(=O)Oc2ccc(C#N)cc2)cc1,/,-1,/,/,/,/
Cc1cc2nnc(SCc3ccc(F)cc3)n2c2ccccc12,i,5,18%,i,24%,35µM*
Cc1cn([C@H]2C[C@H](N[S+](=O)([O-])Cc3ccc(C(F)(F)F)cc3)[C@@H](CO)O2)c(=O)[nH]c1=O,/,-7,/,/,/,/
CCCCNC(=O)COc1c(Cl)cc(Cl)c2ccc(C)nc12,/,22,/,/,/,/
CCOC(=O)C1=C(C)N=c2s/c(=C\c3ccc(OCC(=O)O)c(OC)c3)c(=O)n2C1c1ccc(OC)cc1 (stereo not given),35µM*,0,13%,i,1%,8%
S=c1sc(SCc2ccccc2)c(SCc2ccccc2)s1,/,11,/,/,/,/
Cc1ccccc1NS(=O)(=O)c1ccc(C(=O)N2CCCC2)cc1,/,-1,-2%,i,-2%,1%
O=C(CCn1c(=O)sc2ccccc21)Nc1nc2ccccc2s1,i,-1,-4%,i,12%,28µM*
CC(SCc1ccccc1)C(=O)Nc1ccccc1-c1ccccc1 (stereo not given),18µM*,-2,1%,i,-1%,-25%
CCOc1ccc(-c2nc(C#N)c(NCc3ccc4c(c3)OCO4)o2)cc1,i,-31*!,2%,i,1%,21%
C=C(C)n1c(=O)n(Cc2ccc(C)cc2)c2ccccc21,i,-1,5%,i,30%,5%
CCC1CCc2sc(C(=O)NCc3csc(-c4ccccc4)n3)cc2C1 (stereo not given),/,4,/,/,/,/
O/N=C/c1ccn(-c2ccc(Br)cc2)c1,i,-6,1%,i,-6%,14µM*
COc1ccc2nc(-c3ccc4c(c3)OCO4)cc(C(=O)O)c2c1,/,7,/,/,/,/
CNC(=O)/C(=C/c1cc2ccc(OC)cc2nc1Cl)NC(=O)c1ccccc1,/,6,/,/,/,/
Cc1ccc(C(CNC(=O)c2ccc(NC(=O)OC(C)(C)C)cc2)N2CCOCC2)o1 (stereo not given),/,-34*,/,/,/,/
COc1ccc(N/N=C(/C(C)=O)N2CCCc3ccccc32)cc1,i,5,10%,i,-3%,20µM*
CCCC(NCc1ccco1)c1ccccc1 (stereo not given),/,-1,/,/,/,/
Cc1cc(NC(=O)CCS(=O)(=O)c2nc(-c3ccccc3)cc(C(F)(F)F)n2)no1,i,-4,5%,i,-19%,14%
Nc1ccccc1C(=O)Nc1cccc2ccccc12,i,4,1%,i,-3%,14µM*
SMILES,FUS yeast rescue,LDHA block,IDH1 R132H inh,Abeta yeast res,aSyn rescue,TDP43 rescue
CCOC(=O)c1c(NC(=O)CN(CC)CC)sc2c1CCN(C(=O)OCC)C2,i,0,-16%,i,1%,-12%
O=C(Cc1ccc(S(=O)(=O)N2CCOCC2)s1)Nc1nc2c(s1)CCCC2,8.9µM*,2,7%,i,-9%,-22%
COc1ccc([C@H]2CC(=O)C=C(c3ccc(OC)cc3OC)C2)cc1,?,-1,4%,i,12%,0%
Cc1cc(C(=O)NC(C)c2ccc(F)cc2F)c2cnn(C(C)C)c2n1 (stereo not given),/,-17,/,/,/,/
Cc1ccccc1C(=O)N1CCN(c2ncnc3c2cnn3-c2ccccc2)CC1,?,4,3%,i,?,14µM*
O=S(=O)(c1ccc(Br)cc1)N1CCN(c2ccc(Nc3ccccc3)nn2)CC1,/,1,/,/,/,/
CN=c1scc(-c2ccccc2)n1C,/,-2,/,/,/,/
O=C(Cc1c[nH]c2ccccc12)N1CCN(S(=O)(=O)c2cccc(F)c2)CC1,/,-1,/,/,/,/
COC(=O)c1c(-c2ccc(F)cc2)csc1NC(=O)CN1CCN(c2ccccc2)CC1,/,6,/,/,/,/
CCCCN1CCN(c2nc3c(c(=O)[nH]c(=O)n3C)n2Cc2cc(C)ccc2C)CC1,/,3,/,/,/,/
COc1cc(/C=C(/C#N)C(=O)NCc2ccccc2)cc(OC)c1OC,i,-4,-1%,i,?,20µM*
CCOC(=O)c1c(C)[nH]c(O)c1C=Nc1ccc(Cl)cc1,i,-10,0%,i,-3%,10%
O=S1(=O)CCOC[C@H](Cc2ccccc2)N1Cc1ccc(Cl)cc1,i,-5,-3%,i,18%,16µM*
CCOc1ccc(CCN2C(=S)N([C@@H](Cc3ccc(O)cc3)CN3CCC[C@@H]3CN3C(=S)NC[C@@H]3Cc3ccccc3)C[C@@H]2Cc2ccccc2)cc1,?,-16,/,i,-29%,0%
O=C(Cc1ccccc1)Nc1ccccc1Sc1ccccc1,/,1,5%,i,-1%,24%
O=C(NC(=S)NCCc1ccc(Cl)cc1)c1ccco1,i,-5,-3%,?,-1%,14µM*
CCOC(=O)CCNCc1ccccc1,/,-25,/,/,/,/
CCc1nnc(NC(=O)c2nc(S(=O)(=O)Cc3ccc(C)cc3)ncc2Cl)s1,i,-2,-1%,i,16%,18µM*
CC(=O)CCc1ccc(Oc2nc(-c3cccnc3)nc3ccccc23)cc1,i,-7,0%,i,9%,14µM*
O=C1c2ccccc2C(=O)N1c1ccccc1,i,-3,0%,i,0%,4%
Cc1ccccc1CN1CCN(Cc2ccccc2C(F)(F)F)CC1,i,-39*,10%,i,0%,-12%
Oc1ccccc1-c1cc(-c2ccc(F)cc2)n[nH]1,i,-2,14%,i,-17%,3.5µM*
CCN(CC)c1ccc(NC(=O)c2ccc3ccccc3n2)cc1,/,-1,/,/,/,/
CCN(CC)c1ncnc2c1sc1nc(C)cc(C)c12,i,-1,20%,i,0%,22µM*
COc1cccc(/C=C(/C#N)C(=O)c2ccccc2)c1OC(F)F,/,3,/,/,/,/
Cc1cc(SCC(=O)N(C)C2CCCCC2)nc2ccccc12,i,-7,-4%,i,0%,18µM*
